TGFb SMAD3 inh: inhibitors of TGF-b signaling; HepG2 CAGA-GFP TGF-b/SMAD3 reporter, GFP fluorescence, 18 h; TGF-beta stimulated, 500 pg/mL final; Potency, µM (titrated, usually from 46.1 µM), inactives show at the highest dose activity, negative = inhibition, most hits filed as inhibitors; 410,000 tested, 1.2% active; AID 588855; also: % is scaled to controls: 0 for no effect and ±100 for the full control effect; nearly all actives have a fitted effect of over 65% in size
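Cell-based qHTS in HEPG2 carrying a CAGA-GFP Smad reporter; compounds added before 500 pg/mL final TGF-beta, 18 h incubation at 37 degrees C, GFP fluorescence quantified per cell by imaging cytometry.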
HTT cytoprotect: Huntington cell model cytoprotection by ATP luminescence | PC12 HTT-Q103 induced, cytoprotection, ATP luminescence, 40 h | Potency, µM (top dose mostly 56.4 µM), inactives show cytoprotection (ATP increase), most hits filed as activators | 230,000 tested, 0.14% active; also: % of control where 0% means no effect; nearly all actives have a fitted effect of over 45% in size
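Stable PC12 Q103-GFP cells in serum-supplemented, phenol red-free DMEM; induction by tebufenozide at 100 nM final; compound dose series; cell viability quantified luminescently from ATP.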
ATXN2 expr inh: inhibitors of ATXN2 expression; HEK-293 ATXN2-luciferase reporter, luminescence, 24 h; Potency, µM (highest dose often 57 µM), inactives show at the top dose activity change, negative = inhibition, usual class: inhibitors; 360,000 tested, 0.72% active; AID 1745845; also: % is scaled to controls: 0 for no effect and ±100 for the full control effect; nearly all actives have a fitted effect of over 55% in size
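qHTS (up to 57 uM final) was run with 24 h compound exposure of reporter cells at 37 °C. Each well was multiplexed: SteadyGlo luminescence measured ATXN2-luciferase expression after a fluorogenic Gly-Phe-AFC viability readout (25 uM final).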
HTT aggregate: reduces HttQ103-GFP aggregates in PC12 cells. PC12 HttQ103-GFP aggregates, Acumen cytometry, 40 h. Potency, µM (top dose mostly 46.1 µM), for the others: top-dose activity change, negative = inhibition, usual class: inhibitors. 220,000 tested, 1.1% active. AID 1688; also: % is scaled to controls: 0 for no effect and ±100 for the full control effect; nearly all actives have a fitted effect of over 60% in size
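PC12/HTTQ103-GFP, ecdysone-inducible; teb 100 nM; cpd qHTS titration; GFP aggregates read on laser cytometer, Ex 488/Em 500-530 nm.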
HepG2 viability: counter-screen for TGF-b inhibitors: cytotoxicity in HepG2 cells; HepG2 CAGA-GFP viability, ATP luminescence, 18 h; Potency, µM (series often up to 46.1 µM), for inactives: at the top dose activity change, negative = cytotoxicity, hits mostly cytotoxic; 410,000 tested, 0.76% active
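HepG2 CAGA-GFP cells (1000/well, DMEM with 1% FBS) received compound, then TGF-beta at 500 pg/mL final, and were incubated 18 hours at 37 degrees C. Viability was read by CellTiter-Glo luminescence. Media-only wells were set as complete cell-killing and DMSO as no toxicity.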
ATXN viability: viability counter-screen for ATXN expression inhibitors | S2 cells (HEK-293 line with an ATXN2-luciferase reporter) viability, CellTiter-Fluor protease fluorescence, 24 h | Potency, µM (doses to about 56.7 µM), most hits filed as cytotoxic | 400,000 tested, 0.49% active | AID 651635; also: nearly all actives have a fitted effect of over 40% in size
An asterisk follows results filed as active; i = inactive; u = inconclusive; x = no result given; [ ] = dose if it differs, or a comment. A selection: hits, their analogues and other compounds. The true share with any hit is near 2.8%. Calls follow the shape of the dose curve; as a rule, active = well fitted curve in the direction sought with a large enough effect; inconclusive = small, poorly fitted or top-dose-only effect, or another doubt; inactive = no such curve, though single readings can be large; an effect the other way counts as inactive or inconclusive. Potency is read from the fitted curve at half-maximal effect.

SMILES | TGFb SMAD3 inh | HTT cytoprotect | ATXN2 expr inh | HTT aggregate | HepG2 viability | ATXN viability
COC(=O)C(NS(=O)(=O)CCl)C(C)C (stereo not drawn) | 6% | x | x | x | 1% | x
O=C(Nc1cccc(C(=O)OCc2cc(=O)n3c4c(sc3n2)CCCC4)c1)c1ccc(Cl)cc1 | 10µM* | x | x | x | -31% | x
O=C(CCC(=O)Nc1ccc(Br)cc1)N/N=C/c1ccccc1F | -25% | x | 6% | x | 1.8µM* | i
C#CC(=O)N(c1cccc(OC)c1)C(C(=O)NC1CCCC1)c1cccs1 (stereo not drawn) | 22µM* | -7% | 1.6µM* | 22% | 8.9µM* | 1.6µM*
Cc1ccccc1CNC(=O)C1CCCN(c2nnc(C)c3c(C)n(-c4ccccc4)nc23)C1 (stereo not drawn) | -6% | x | 20µM* | x | -16% | 32µM*
CCOC(=O)c1cc2c(ccn2C)n1CC(=O)N1CCC(Cc2ccccc2)CC1 | 11µM* | 7%[10 µM] | 0% | u | -33% | u
Cc1cc(/C=N/n2cnnc2)c(C)n1-c1ccc(OCc2ccccc2F)cc1 | 11µM* | -66% | u | 10µM* | 13µM* | i
COc1ccccc1N1CCN(Cc2ccc(OC)c(OC)c2OC)CC1 | -14% | -23% | x | -6% | -22% | x
Nc1[nH]c(C(=O)c2ccc(Br)cc2)c(-c2ccc(Br)cc2)c1C(=O)NCCc1c[nH]c2ccccc12 | x | x | -28% | x | x | u
Cc1ccc(S(=O)(=O)N2CCN(C(=O)c3ccco3)CC2)c(C)c1 | -3% | x | 0% | x | 2% | u
Cc1ccc(Nc2nc(NCc3ccco3)nc3nccnc23)cc1C | 12% | x | x | x | -2% | x
CN(C1=C(N2CCOCC2)C(=O)c2ccccc2C1=O)c1ccccc1 | 10µM* | -22%[10 µM] | 0% | -25% | -2% | u
Cc1ccc2cccc(O)c2n1 | u | x | x | x | -118% | x
COc1ccc(NC(=O)CCCS(=O)(=O)c2nc(-c3ccc(OC)c(OC)c3)cc(C(F)(F)F)n2)cc1OC | 2.5µM* | x | x | x | -101% | x
CC(C)C(=O)NC(c1ccccc1)c1cc([N+](=O)[O-])c2cccnc2c1O (stereo not drawn) | -9% | -8%[10 µM] | u | 8.9µM* | -40% | i
COc1ccc(OCCOC(=O)CCS(=O)(=O)c2ccc(C)cc2)cc1 | -8% | x | 5% | x | -17% | i
CC1CN(CCC(=O)NCc2ccc3ncccc3c2)Cc2cc(Cl)ccc2O1 (stereo not drawn) | x | x | x | x | x | i
O=C1CCCC1C(O)c1ccc2ccccc2c1 (stereo not drawn) | x | -8% | x | x | x | x
CC(=O)Nc1ccc(S(=O)(=O)/N=C2\C(=O)c3ccccc3C([O-])=C2n2cc[n+](-c3ccccn3)c2)cc1 | u | -5%[10 µM] | x | 6%[9.22 µM] | -131% | u
CC(=O)Oc1c(C)cc(O)c2ccccc12 | x | -106% | x | 14µM* | x | x
Cc1ccc(S(=O)(=O)NCC(Nc2cccc(Cl)c2)c2ccccc2)cc1 (stereo not drawn) | 11µM* | x | u | x | 18µM* | i
O=C(CCS(=O)(=O)c1nc(-c2ccc3c(c2)OCO3)cc(C(F)(F)F)n1)Nc1ccc(F)cc1F | 18µM* | x | x | x | -70% | x
CCOc1cc(CNCCCN2CCOCC2)cc(Cl)c1OCC(=O)NC(C)(C)C | 6% | x | -16% | x | -7% | u
N#Cc1cccc2c1-c1ccccc1/C2=N/NC(N)=S | 5µM* | x | -37% | x | 7.1µM* | u
CCOc1ccc(C2=C(C(C)=O)Sc3nnc(C)n3N2C(C)=O)cc1 | 7.9µM* | x | x | x | -58% | x
SMILES | TGFb SMAD3 inh | HTT cytoprotect | ATXN2 expr inh | HTT aggregate | HepG2 viability | ATXN viability
Cn1c(-c2ccncc2)nc2cc(C(=O)N[C@H]3CCCCNC3=O)cc(NC(=O)C3CCC3)c21 | x | x | x | x | x | i
Nc1ccn([C@H]2O[C@@H](COP(=O)(O)O)[C@@H](O)[C@H]2O)c(=O)n1 | x | -50%[10 µM] | x | x | x | x
CC1(C)[C@@H](O)CC[C@@]2(C)[C@H]1CC[C@]1(C)[C@H]2C(=O)C=C2[C@@H]3C[C@@](C)(C(=O)O)CC[C@]3(C)CC[C@@]21C | x | -5% | x | x | x | x
CC(=O)c1cccc(NC(=O)c2cccc(N3C(=O)c4ccccc4C3=O)c2)c1 | 1% | x | -4% | x | 2.8µM* | i
Cc1ccc(C)c(S(=O)(=O)NCCc2csc(-c3ccc(Cl)cc3)n2)c1 | 11µM* | x | u | x | -94% | u
Cc1cccc(NC(=S)NCC(c2ccccc2)N(C)C)c1 (stereo not drawn) | -10% | 6% | -32% | -3% | -21% | u
CCCCOCCOc1nc(-c2ccc(C(=O)O)c(F)c2)sc1C | x | x | 30% | x | x | x
O=C1c2cccc3c([N+](=O)[O-])ccc(c23)C(=O)N1c1nccs1 | -16% | -100% | u | 13µM* | -35% | i
Cc1ccc(N/C(N)=N/c2nc3c(c(=O)[nH]2)CCCC3)c(C)c1 | 7% | 13% | -8% | 8% | -17% | i
Cc1ccc(-c2[nH]ncc2/C=N/n2c(COc3ccccc3)nc3ccccc3c2=O)cc1 | 10µM* | -23%[10 µM] | u | 3% | 14µM* | x
Cc1ccc(S(=O)(=O)NCCc2csc(-c3cccc(F)c3)n2)cc1 | u | x | u | x | -43% | u
Nc1ccc(N2CCCCC2)c2nonc12 | 13µM* | 7%[10 µM] | x | 2%[9.22 µM] | -76% | i
COc1cccc(-c2cc3c(c(OC)c2)OCCN(Cc2ccccc2O)C3)n1 | x | x | x | x | x | i
Cc1ncc2c(c1CNC(=O)/C=C/c1cccs1)CCN(C(=O)c1ccc3c(c1)OCCO3)C2 | x | x | x | x | x | i
O=C(Nc1cc(S(=O)(=O)N2CCCCC2)ccc1Cl)c1ccccc1NS(=O)(=O)c1ccc(F)cc1 | 3.5µM* | -67%[10 µM] | u | 3.2µM* | -29% | u
Cc1cc(-n2c(C)cc(C(=O)CSc3ncnc4ccccc34)c2C)no1 | -6% | -43% | -2% | 1.8µM* | -32% | i
COc1ccc(Cl)cc1NC(=O)CSc1c2c(nc3ccccc13)CCC2 | u | x | x | x | -37% | x
Cc1nc2c(-c3ccccc3)c(C)[nH]n2c(=O)c1Cc1ccc(Br)cc1 | 2.5µM* | x | x | x | -46% | x
C#CCN(C1CCCC1)S(=O)(=O)C=C | -20% | x | x | x | -65% | x
O=C1C2CCCCN2C(=O)N1CCCN1CCN(c2ccc(F)cc2)CC1 (stereo not drawn) | -1% | x | -15% | x | 1% | i
CCCCC(=O)Nc1ccc(S(=O)(=O)N2CCCCC2c2cccnc2)cc1 (stereo not drawn) | u | x | -4% | x | -14% | i
